# Experimental data published in ChEMBL document CHEMBL1157539, “Thousands of chemical starting points for antimalarial lead identification” (Nature, 2010).
# Tests used:
# Assay type in all cases: functional
# Plasmodium falciparum [1] = experiment: GSK_TCMDC: Inhibition of Plasmodium falciparum 3D7 in whole red blood cells, using parasite LDH activity as an index of growth. Test compounds present at 2uM
# Plasmodium falciparum [2] = experiment: GSK_TCMDC: Inhibition of Plasmodium falciparum Dd2 in whole red blood cells, using parasite LDH activity as an index of growth. Test compounds present at 2uM
# HepG2 = experiment: GSK_TCMDC: Percent inhibition of human HepG2 cell line. Test compounds present at 10uM.
Compound,Inhibition (Plasmodium falciparum [1]) [%],Inhibition (Plasmodium falciparum [2]) [%],Inhibition (HepG2) [%]
COc1cc2c(cc1C(F)(F)F)N(C(=O)Nc1cc(OC(F)(F)F)cc(-c3cccnc3)c1)CC2,100,49,55
NC1CCCN(Cc2cccc(-c3ccc(-c4nc5cc(F)ccc5[nH]4)cc3)c2)C1.O=C(O)C(F)(F)F (stereo not drawn),100,99,40
CC(=O)c1sc(Cc2nc3ccccc3s2)nc1C,94,88,0
COc1ccc(S(=O)(=O)NC2CCN(c3ccnc4cc(Cl)ccc34)C2)cc1.O=C(O)C(F)(F)F (stereo not drawn),100,86,12
O=C(N[C@H]1CCCC[C@H]1C(=O)O)c1ccccc1,95,3,7
O=C(CC(=O)C(F)(F)F)c1ccccc1[N+](=O)[O-],97,95,65
O=C(Cc1ccc(NC(=O)c2ccc(O)c(-c3cccc([N+](=O)[O-])c3)c2)cc1)NCCN1CCCCC1,89,3,4
CCc1c(CCNCCCCCCNCCc2ccc3c(c2C)OCO3)ccc2c1OCO2.Cl,100,7,59
COc1cccc(CN2CCCC(CCC(=O)Nc3ccc(C(F)(F)F)cc3)C2)c1O (stereo not drawn),98,97,15
COc1cccc2c(N/N=C/c3ccc([N+](=O)[O-])cc3)ccnc12,92,16,25
CC(=O)Nc1ccc(C(=O)Nc2cccc(-c3ccc(-c4nc5cccc(C)c5[nH]4)cc3)c2)cn1,100,94,25
